Values joined by “and” are separate entries in the source; they are usually repeats but may differ in a detail not shown here. Identical values can stand only once. Results filed as inconclusive are left out. Active and inactive are the calls of the source. The calls were made as follows: active = hit-call score of the fitted dose curve at least 0.9, where 1 is the maximum; inconclusive = response in the unintended direction; inactive = score below 0.9.

This test is described as follows: ATG_XTT_Cytotoxicity: Cytotoxicity Assessment in the Attagene TRANS-FACTORIAL HepG2 Assay (AID 2283584).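 As to AC50: cells exposed to compound for 24 h before reading; active means loss of viability signal versus DMSO baseline.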 As for the experimental part: ATG_XTT_Cytotoxicity is a cell-based, single-readout assay that uses HepG2, a human liver cell line, with measurements taken at 24 hours after chemical dosing in a 24-well plate.ATG_XTT_Cytotoxicity is one of one assay component(s) measured or calculated from the ATG_XTT_Cytotoxicity assay. It is designed to make measurements of cell number, a form of viability reporter, as detected with […] signals by XTT cytotoxicity assay technology.Data from the assay component ATG_XTT_Cytotoxicity was analyzed into 1 assay endpoint. This assay endpoint, ATG_XTT_Cytotoxicity, was analyzed in the positive analysis fitting direction relative to DMSO as the negative control and baseline of activity. Using a type of viability reporter, loss-of-signal activity can be used to understand changes in the viability. Furthermore, this assay endpoint can be referred to as a primary readout, because the performed assay has only produced 1 assay endpoint. To generalize the intended target to other relatable targets, this assay endpoint is annotated to the cell cycle intended target family, where the subfamily is cytotoxicity.
Human liver HepG2 cells are transiently transfected with multiple reporter transcription units (MRTUs) in 6-well plates using FuGene 6 reagent (Roche; 3 ml FuGene/1 mg DNA). The MRTU constructs are regulated by a cis-regulating element (promoter). […] A major difference between the CIS and TRANS system is that in CIS activities of endogenous TFs are measured, whereas the TRANS assay evaluates changes in activities of exogenous, chimeric NR-Gal4 proteins. […] At the end of 24 hour incubation, total RNA was isolated using TriZol reagent (Invitrogen). The isolated RNA is then reverse-transcribed using oligo(dT) primer and Mo-MLV reverse transcriptase (Invitrogen) with DNAse I (Ambion) treatment for 30 min. The one-tenth of the produced cDNA was amplified by PCR using Taq DNA polymerase (Invitrogen) and two reporter sequence-specific primers. The PCR products were fluorescently labeled by primer extension with 6-arboxyfluorescein (6-FAM) 5'-labeled reporter sequence-specific primer (2 min at 95 C, 20 s at 68 C and 10 min at 72 C) and these products were digested with 5U of HpaI (New England Biolabs) for 2h at 37 C. The fragments were purified using Qiaquick PCR columns (Qiagen), analyzed on an ABI 3130xL genetic analyzer (Applied Biosystems) with peak positions identified by using a set of X-rhodamine (ROX)-labeled MapMarker1000 molecular weight standards (BioVentures). The raw capillary electrophoresis data was processed using Attagraph software (Attagene).
For `C=CC(C)(O)CCC=C(C)CCC=C(C)C` (stereo not given), the result was inactive. For `ClCCCl`, the compound was classed as inactive. As to `CCCCCCCCCCCCN`, the AC50 is 68.9 µM (active) and 58.2 µM (active). Regarding `CC(C)=CCCC(C)CC=O` (stereo not given), the compound was classed as inactive.

For the compound `Cc1ccccc1C=O`, the call was inactive. Consider `CC1CCC2CC1C2(C)C` (stereo not given), for which the result was inactive. As to `CC(C)(CO)[N+](=O)[O-]`, the result was inactive.

For `COCCOCCOCCOCCOCCO`, the compound was classed as inactive. In the case of `CC(C)(C)C(=O)c1ccccc1`, the outcome was inactive. With `C=CC(C)(C)O`, the result was inactive.

As for `CO[Si](CCCn1c(=O)n(CCC[Si](OC)(OC)OC)c(=O)n(CCC[Si](OC)(OC)OC)c1=O)(OC)OC`, the compound was classed as inactive. In the case of `C[C@H]1C[C@@H]2[C@H]([C@@H](O)C[C@@]3(C)[C@H]2CC[C@]3(O)C(=O)CO)[C@@]2(C)C=CC(=O)C=C12`, the compound was classed as inactive. `CC1(C)OC[C@@H]2O[C@@]3(C(=O)O)OC(C)(C)O[C@H]3[C@@H]2O1`: the result was inactive. In the case of `Cc1ccc(C=O)cc1`, the outcome was inactive. On to `Cc1cccc(Nc2ccccc2C(=O)O)c1C`, for which the compound was classed as inactive. Turning to `CC(C)(C)c1n[nH]c(=S)n(N)c1=O`, the call was inactive. On to `CC(=O)/C=C/C1=C(C)CCCC1(C)C`, for which the compound was classed as inactive.

Consider `CC(=O)C(=O)O`, for which the result was inactive.

With `CCCCC(CC)COC(=O)/C=C\C(=O)OCC(CC)CCCC` (stereo not given), the compound was called inactive. Still for that read-out and setting: then `CNC[C@H](O)c1cccc(O)c1`, with “inactive”; and `O=C(O)CCCCCCCCCCC(=O)O`, with “inactive”.

For the compound `CCCCCCCCCCC(CO)CCCCCCCC` (stereo not given), the compound was called inactive. For `NC(N)=NC(=O)c1nc(Cl)c(N)nc1N`, the compound was classed as inactive. With `Clc1ccc(Cl)c(Cl)c1Cl`, the result was inactive. With `CCCCCCCCCC=O`, the outcome was inactive. With `COc1c(Cl)c(Cl)c(Cl)c(Cl)c1Cl`, the call was inactive.

Regarding `O=S(=O)(O)c1ccc(O)c2ncccc12`, the compound was called inactive. `NCCCCCCN`: the call was inactive. Take `Cc1ncc([N+](=O)[O-])n1C`: the call was inactive. In the case of `COc1ccc(Nc2ccccc2)c(C)c1`, the outcome was inactive. Turning to `CCCCO`, the call was inactive. Take `CC(CCO)CCc1ccccc1` (stereo not given): the call was inactive.

For `CCC(C)(O)CCC=C(C)C` (stereo not given), the compound was classed as inactive. With `COc1cc(C)cc(O)c1`, the call was inactive.

With `CC(=O)C(C)=O`, the compound was called inactive. On the same count and under the same terms, next, `CC(CC(C)(C)C)CC(C)(C)CC(C)(C)C` (stereo not given): “inactive”. `Cc1ccc(C(C)C)cc1O`: the compound was classed as inactive. On the same count and under the same terms, then `Nc1cc([N+](=O)[O-])ccc1Cl`, with “inactive”; and `CCCC1CCC(=O)O1` (stereo not given), with “inactive”; and `C=C[Si](OCC)(OCC)OCC`, with “inactive”.

The values above are taken from PubChem BioAssay (EPA / NIEHS).
